Shown are actives, neighbours in structure and some others; about 1.5% of the full set was active somewhere.
NSD2 inh – NSD2 histone methyltransferase inhibitors, primary screen, biochemical, AlphaScreen, single concentration, set 2. Histone-lysine N-methyltransferase NSD2 (Homo sapiens), O96028. inhibition, % at 12.5 µM. NSD2 peptide methylation, 120 min. hit rate 0.54% among 310,000; in the data active = inhibition above about 50%
CASP6 VEID inh – human caspase-6 inhibitors, primary screen, biochemical, VEID-R110 fluorescence, single point, set 2 | inhibition, % at 12.5 µM | AID 686996, 2013 | purified caspase-6, Z-VEID-R110 cleavage fluorescence | hit rate 0.53% among 350,000;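 active = mean inhibition across replicates at least about 35%, with every replicate also reaching that limit, limit read from the data; inconclusive = only one of the two criteria met; inactive = neither criterion met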
AF4-AF9 inh – inhibitors of AF4 peptide binding to AF9, primary screen, biochemical, AlphaScreen, biotin-AF4 peptide, FLAG-AF9, single point; Protein AF-9 (Homo sapiens), P42568; inhibition, % at 10 µM; hit rate 0.47% among 350,000;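 active = every replicate reaching a set inhibition limit, whatever the replicate mean, cut at about 25% in these data; inconclusive = mean inhibition reaches that limit but some replicates miss it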
Target sequence (P42568 whole entry, looked up): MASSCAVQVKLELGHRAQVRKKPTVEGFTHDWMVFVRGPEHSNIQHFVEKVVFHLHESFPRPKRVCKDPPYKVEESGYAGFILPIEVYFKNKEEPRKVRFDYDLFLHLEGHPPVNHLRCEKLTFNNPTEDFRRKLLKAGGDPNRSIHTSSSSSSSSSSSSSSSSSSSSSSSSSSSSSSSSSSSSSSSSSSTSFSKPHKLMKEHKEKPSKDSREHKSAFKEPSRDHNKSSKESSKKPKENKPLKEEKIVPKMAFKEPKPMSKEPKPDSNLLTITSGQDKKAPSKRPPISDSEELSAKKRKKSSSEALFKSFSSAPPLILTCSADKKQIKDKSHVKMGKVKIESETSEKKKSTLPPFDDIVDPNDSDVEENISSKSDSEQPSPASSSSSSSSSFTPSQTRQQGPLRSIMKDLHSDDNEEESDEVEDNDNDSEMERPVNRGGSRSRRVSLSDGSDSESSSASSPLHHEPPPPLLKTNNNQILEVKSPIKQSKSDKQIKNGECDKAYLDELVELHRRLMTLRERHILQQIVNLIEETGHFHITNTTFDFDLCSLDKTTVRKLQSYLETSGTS
miR-122 sensor – miR-122 Renilla sensor signal increase in Huh7, primary screen, miR-122 inhibitor project, cell-based, single point, plate reader; Huh7 miR-122 Renilla luciferase sensor, 48 h; neutral wells = 0, positive control = 100; activation (reporter increase), % at 12.5 µM; hit rate 0.3% among 340,000;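 active = mean replicate activation score at least 90 and every replicate individually at or above 90; inconclusive = only one of the two criteria met; inactive = neither criterion met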;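 note: higher luciferase means less miR-122 activity so hits act as miR-122 inhibitors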
RAD52 anneal inh – RAD52 DNA annealing inhibitors, primary screen, biochemical, FRET, single point, set 2; recombinant RAD52 DNA annealing, FRET fluorescence; inhibition, % at 18.7 µM; hit rate 0.46% among 360,000; AID 651710, 2012;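 active = every replicate showing at least 50% inhibition; inconclusive = mean inhibition at least 50% but not in every replicate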
Numbers stand for hits; 0 = inactive; ? = inconclusive; - = no result shown; + = active, no number; [ ] = another dose, or the depositor's remark.

SMILES	NSD2 inh	CASP6 VEID inh	AF4-AF9 inh	miR-122 sensor	RAD52 anneal inh
COc1cccc(-c2ccc3c(c2)[C@H]2[C@H](CCN2S(=O)(=O)c2ccccc2C)[C@@H](CO)N3)c1	-	0	0	96.7[16.7 µM]	0
CC=Cc1ccc2n(c1=O)C[C@@H]1[C@@H](CO)[C@H](C(=O)NCc3ccccn3)[C@H]2N1CCC (mixture of isomers)	-	0	0	0	96
Oc1ccccc1C=NCCN=Cc1ccccc1O	0	0	0	0	0
O=[N+]([O-])c1ccc(COc2ccccc2CN2CCCCC2)cc1	-	0	0	0	0
COc1ccc(-c2ccc3[nH]c4c(c3c2)CCN2C[C@@H]([C@H](C)OC(=O)Nc3cc(Cl)cc(Cl)c3)[C@@H](N(C)C(=O)Nc3cc(Cl)cc(Cl)c3)C[C@@H]42)cc1	-	0	0	0	0
Clc1cccc(Cl)c1CSc1nnc(CN2CCOCC2)n1-c1ccccc1	0	-	-	126	-
Cc1ccccc1NC(=O)c1ccc(NS(=O)(=O)c2cc(C(C)(C)C)cc(C)c2C)cc1	0	-	-	321	-
O=C([C@H]1[C@H](CO)[C@H]2Cn3c(cccc3=O)[C@H]2N1Cc1ccccn1)N1CCC(Cc2ccccc2)CC1	-	41	0	-	0
C[C@@H]1CN([C@@H](C)CO)C(=O)CCCn2cc(nn2)CO[C@@H]1CN(C)C(=O)Nc1cccc(Oc2ccccn2)c1	-	0	0	0	0
C/C(=N\NC(=O)c1cc(O)ccc1O)c1cccc(NC(=O)c2cccc(Cl)c2)c1	0	39	0	0	0
COc1cc(OC)c(OC)cc1CN1CCSCC1	0	36	0	0	0
CN1c2ccc(-c3ccccc3)cc2[C@@H]2[C@@H](CCN2S(=O)(=O)c2ccccc2F)[C@@H]1CO	-	0	0	0	0
O=C(C[C@@H]1CC[C@H]2[C@@H](COC[C@H](O)CN2C(=O)Nc2ccccc2)O1)NCCCN1CCOCC1	-	0	0	0	0
COc1ccc(S(=O)(=O)N/N=C\c2ccc3c(c2)OCO3)c(OC)c1	0	0	0	0	0
O=C(CCCC(=O)OCC(F)(F)C(F)F)Nc1ccc(NC(=O)CCCC(=O)OCC(F)(F)C(F)F)cc1	0	-	-	0	-
CN(CCc1ccccc1)C(=O)c1ccc(NC(=O)Cc2ccc(NC(=O)C3CCN(C(=O)c4ccccc4)CC3)cc2)cc1	-	0	31.1	0	0
Cc1ccc(S(=O)(=O)N[C@H]2CC[C@@H](CCNC(=O)c3ccc4c(c3)OCO4)O[C@H]2CO)cc1	-	0	0	-	0
CCCCCCCCCCCCCCCCn1cc[n+](C)c1	0	0	0	-	83.4
COc1cccc(CN(C)Cc2nc3cc(C(F)(F)F)ccc3c(=O)[nH]2)c1	0	0	36	-	0
COc1ccc(NC(=O)N2[C@@H]3CNC[C@H]2C3c2ccc(/C=C/c3ccccc3)cc2)cc1 (some centres not stated)	-	0	0	-	55
C[C@H](CO)N1C[C@H](C)[C@H](CN(C)Cc2ccc3c(c2)OCCN3C)OCc2ccccc2-c2c(n(C)c3ccccc23)C1=O	-	0	0	-	0
C[C@H](CO)N1C[C@H](C)[C@H](CN(C)CC2CCCCC2)Oc2c(NC(=O)C3CCCCC3)cccc2C1=O	-	0	0	0	0
C[C@H]1CN([C@@H](C)CO)C(=O)c2ccccc2-c2ccccc2CO[C@H]1CN(C)Cc1ccc2c(c1)OCCN2C	-	0	34.4	-	0
CC(=O)N(C)C[C@@H]1Oc2cc(C#CC3CC3)ccc2S(=O)(=O)N([C@H](C)CO)C[C@H]1C	-	-	-	0	-
CCOC(=O)c1sc(N(Cc2ccccc2)C(=O)CCl)nc1C	-	0	0	0	0
SMILES	NSD2 inh	CASP6 VEID inh	AF4-AF9 inh	miR-122 sensor	RAD52 anneal inh
CC1(C)Cc2c(sc(NC(=S)NC(=O)c3ccccc3)c2C(=O)O)CO1	0	0	0	-	0
COc1ccc(C[C@H]2CN3C(=NC[C@@H]3Cc3ccc(O)cc3)N2CCNC(=O)c2ccc(C)c(Br)c2)cc1	-	0	29	0	0
CNC1=C(N(C(C)=O)c2ccc(Br)cc2)C(=O)c2ccccc2C1=O	100.5	-	-	-	-
C[C@@H]1CN([C@H](C)CO)C(=O)c2cc(C#CC3(O)CCCC3)cnc2O[C@H]1CN(C)C(=O)C1CC1	-	-	-	0	-
CN(C)CC/C=C1\c2ccccc2Sc2ccc(Cl)cc21	-	0	0	0	0
C/C=C/c1ccc(C2[C@H]3CNC[C@@H]2N3Cc2nccs2)cc1 (some centres not stated)	-	0	0	-	0
COc1ccc([C@H]2C[C@H]3C(Br)=CC2C(=O)[C@]32CO2)cc1OC	-	0	0	-	0
CC(=O)c1ccc(S(=O)(=O)N2CCN(C(=O)c3ccc(-n4cncn4)c([N+](=O)[O-])c3)CC2)cc1	0	54	0	0	0
COc1ccc(OC)c(S(=O)(=O)Nc2ccccc2C(F)(F)F)c1	0	-	-	116	-
COc1c(S(=O)(=O)NCCN2CCOCC2)ccc(Cl)c1Cl	0	-	-	0	-
C[C@H](CO)N1C[C@H](C)[C@H](CN(C)Cc2ccc3c(c2)OCO3)OCCCC[C@H](C)Oc2ccc(NS(=O)(=O)c3ccc(Cl)cc3)cc2C1=O	-	0	0	0	62.6
CCOC(=O)c1ccccc1-n1c(C)cc(C2N=C(N)Nc3nc4ccccc4n32)c1C (configuration not stated)	0	0	25	0	0
COc1ccc2c3c(n(C)c2c1)[C@@H](CO)NCC31CCN(Cc2cc(F)ccc2F)CC1	-	0	32.5	-	0
CCc1ccc(-n2c(SCC(=O)NC3CCS(=O)(=O)C3)nc3ccccc3c2=O)cc1 (configuration not stated)	0	45	0	0	0
C[C@@H]1CN([C@H](C)CO)C(=O)c2cccc(NC(=O)CCCCCC(=O)Nc3ccccc3N)c2O[C@@H]1CN(C)S(=O)(=O)c1cn(C)cn1	-	0	0	-	0
Cc1cc2oc(=O)cc(-c3cc4ccccc4o3)c2cc1O	0	0	0	0	0
C[C@@H]1CN([C@@H](C)CO)C(=O)c2cc(NC(=O)CCC(F)(F)F)ccc2O[C@@H](C)CCCCO[C@@H]1CN(C)C(=O)Nc1ccccc1	-	0	0	0	0
CC(C)Oc1cc(C(=O)N2CCC(N3CCCCC3)CC2)ccc1Nc1nnc(Cl)c(Nc2ccccc2S(C)(=O)=O)n1	-	-	-	0	-
C[C@@H]1CCCCO[C@H](CN(C)C(=O)c2ccccc2)[C@@H](C)CN([C@H](C)CO)C(=O)c2cc(NS(=O)(=O)c3ccc(Cl)cc3)ccc2O1	-	0	0	0	0
CCOC(=O)C1CCN(c2c(NCCCN(CC)c3ccccc3)c(=O)c2=O)CC1	0	-	-	0	-
CCCn1c(C)nc2c(c1=O)c1nc3ccccc3nc1n2CCC1=CCCCC1	0	-	-	0	-
O=C(c1ccccc1F)N1CC[C@@H]2[C@@H](CO)Nc3ccc(-c4cccc(F)c4)cc3[C@@H]21	-	-	0	103.9[16.7 µM]	-
CCOc1ccccc1NC(=O)Cn1nnc(C(=O)NCc2ccco2)c1N	0	-	-	136	-
Cc1c(NC(=O)CN2C(=O)c3cccc4cccc2c34)c(=O)n(-c2ccccc2)n1C	0	-	-	0	-
C[C@H]1CN([C@@H](C)CO)C(=O)c2c(c3ccccc3n2C)-c2ccccc2CO[C@H]1CN(C)C(=O)CCN(C)C	-	0	0	-	50.6
CCN1CCN(C2=C(NS(=O)(=O)c3ccc(NC(C)=O)cc3)C(=O)c3ccccc3C2=O)CC1	0	47.7	0	0	0
COc1cccc(NC(=O)Nc2ccc3c(c2)C(=O)N(C)C[C@@H](OC)[C@@H](C)CN(CC2CC2)[C@@H](C)CO3)c1	-	0	0	-	70
